# Screens: PubChem BioAssay, National Center for Advancing Translational Sciences (NCATS)
# Compounds with a hit are over-represented: about 1.3% of the library has one in this group of screens.
# IL2 activator: activators of IL-2. 360,000 compounds, 0.065% hits. activation, % (series mostly up to about 46 µM). IL-2 activation reporter assay, cell-based qHTS; stimulated with anti-CD3/CD4/CD28 beads; in transgenic mouse T cells. AID 652025; also: 0% is about no effect
#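 First, unstimulated transgenic mouse T cells were exposed to compound for 60 min. Next, anti-CD3/anti-CD4-coated beads with anti-CD28 were added. Finally, after 18 h at 37 degrees C, EGFP and DsRed were imaged.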
# TRPML1 blocker: inhibitors of human TRPML1 channel; Q9GZU1; TRPML1-inducible cells, Ca2+ dye fluorescence, FDSS; stronger effect = lower value; inhibition of EC80 agonist-evoked calcium signal; activity change, negative = inhibition, % (concentration not given with the values); 390,000 compounds, 0.02% hits; in the data active = activity change below about -50%; inconclusive = between about -30% and that limit;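 also: stimulus is agonist 54-4 at its EC80 concentration; % is scaled to controls: 0 for no effect and ±100 for the full control effect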
#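 TRPML1-DL cells, Tet-induced overnight (~16 h, 37 °C) at 1,500 cells/well, were loaded with Ca8 no-wash dye plus quencher for 45-90 min at room temperature. Compounds were pinned during FDSS kinetic reading; agonist 54-4 at EC80 (4 uM final) then added.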
# TSG101-PTAP inh: blocks PTAP/TSG101 interaction to inhibit HIV-1 budding; Fluorescence polarization, FITC-PTAP peptide / Tsg101 binding; Potency, µM (highest dose often 115 µM), without a hit: top-dose activity change, negative = inhibition, usual class: inhibitors; 340,000 tested, under 10 active; active = well fitted inhibition curve with a large enough effect in the main read-out, with a control signal flat, not every such curve was filed as active; inconclusive = small, poorly fitted or top-dose-only effect, or effect the other way, or a change in a side signal; inactive = no such curve, though single readings can be large or run the other way; also: potency is read from the fitted curve at half-maximal effect; % of control where 0% means no effect
#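 FP read-out: FITC-PTAP peptide, 50 nM final, binding Tsg101 binding domain, 10 uM final; 20 min, r.t.; 10 mM HEPES pH 7.5, 0.15 M NaCl, 0.01% Tween 20, 3 mM EDTA, 0.1 mM TCEP.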
# TRPML1 agonist: human mucolipin-1 channel agonism | activation, % (no concentration beside the values) | AID 624414 | TRPML1-expressing cells, Ca2+ dye fluorescence, FDSS | Q9GZU1 | 410,000 compounds, 0.12% hits; also: 0% is about no effect
#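 Kinetic FDSS Ca2+ read in Tet-induced TRPML1-DL cells (ABD Ca8 dye plus quencher, 45-90 min RT loading): baseline, then compound, then 110 s agonist window; EC80 agonist 54-4 at 4uM final added afterwards for a 110 s antagonist window.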
# BRCA1 expr act: increases BRCA1 expression; MCF7-BRCA1-FFLuc reporter, luminescence, 48 h; response scale: scaled: vehicle 0%, 10 µM genistein 100%; Potency, µM (series often up to 46.1 µM), without a hit: top-dose activation, most hits filed as activators; 380,000 compounds, 1.1% hits; active = well fitted activation curve with a large enough effect; inconclusive = small, poorly fitted or top-dose-only effect; inactive = no such curve, though single readings can be large or run the other way; also: potency is read from the fitted curve at half-maximal effect; nearly all actives have a fitted effect of over 80% in size
#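 Reporter cells (MCF7, BRCA1 promoter-firefly luciferase) received library compounds across a concentration series for 48 h. End-point luminescence was measured and concentration-effect curves derived after normalization.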
# PKM2 activator: activators of human pyruvate kinase M2 | P14618 | purified PKM2, Kinase-Glo ATP luminescence, activation; response scale: 0% is enzyme alone, no compound | Potency, µM (doses to about 57.5 µM), for inactives: top-dose activation, hits mostly activators | 260,000 compounds, 0.34% hits | AID 1631; active = well fitted activation curve with a large enough effect; inconclusive = small, poorly fitted or top-dose-only effect; inactive = no such curve, though single readings can be large or run the other way; also: potency is read from the fitted curve at half-maximal effect; % is scaled to controls: 0 for no effect and ±100 for the full control effect; nearly all actives have a fitted effect of over 55% in size
# Target sequence (P14618 whole entry, looked up): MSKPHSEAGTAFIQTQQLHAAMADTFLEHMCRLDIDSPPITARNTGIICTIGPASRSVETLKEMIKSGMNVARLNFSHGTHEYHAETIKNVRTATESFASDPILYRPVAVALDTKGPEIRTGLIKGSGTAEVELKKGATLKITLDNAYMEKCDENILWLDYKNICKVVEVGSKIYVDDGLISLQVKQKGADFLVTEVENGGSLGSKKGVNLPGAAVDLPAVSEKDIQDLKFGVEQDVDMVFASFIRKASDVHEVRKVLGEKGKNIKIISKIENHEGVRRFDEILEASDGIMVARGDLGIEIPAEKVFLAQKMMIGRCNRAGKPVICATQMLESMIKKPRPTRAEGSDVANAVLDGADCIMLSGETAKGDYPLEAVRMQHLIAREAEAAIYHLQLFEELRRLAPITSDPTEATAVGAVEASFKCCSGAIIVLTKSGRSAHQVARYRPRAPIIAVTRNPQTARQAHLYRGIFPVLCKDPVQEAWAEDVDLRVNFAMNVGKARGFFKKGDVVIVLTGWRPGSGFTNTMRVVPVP
#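 hPK-M2, >95% pure; 0.1 mM ADP / 0.5 mM PEP final; imidazole pH7.2 buffer w/ 7 mM MgCl2, 50 mM KCl; 1 h RT; Kinase-Glo lum. Intermediate enzyme activity for dual inhibitor/activator qHTS.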
# * = called active by the depositor; ? = inconclusive; . = not tested or not shown. Rule as the data show it, unless noted: active = activation above about 50%; inconclusive = mostly about 30% to 49%; inactive = weaker than that.
SMILES,IL2 activator,TRPML1 blocker,TSG101-PTAP inh,TRPML1 agonist,BRCA1 expr act,PKM2 activator
Cc1ccc(C(=O)C2=C(O)C(=O)N(c3ncccn3)C2c2cccc(Cl)c2)o1 (stereo not given),.,.,.,.,.,6.31µM*
CNc1ccc(C=O)cc1Cl,.,.,.,-0.6,32.2%,.
CN1CCc2c(sc(NC(=O)CSc3ccc(F)cc3)c2-c2nc3ccccc3s2)C1,.,-12.7,.,66.1*,-24.4%,.
CC(C)OC(=O)CSc1nc2cc3c(cc2cc1C#N)OCO3,-1.2,11.5,0.6%,1.7,4.47µM*,-4.4%
CCCN1Cc2cccc(C(=O)Nc3ccc(C(C)=O)cc3)c2C1=O,.,-10.4,.,1.6,.,.
COC(=O)c1ccc(/C=N/Nc2nc3ccccc3[nH]2)cc1,-3.3,6.9,1.0%,0.7,3.16µM*,-13.3%
CNC(=S)N1CCN(c2nc3ccccc3s2)CC1,0.1,3.6,-0.5%,-0.4,7.08µM*,-1.5%
COC(=O)N/N=C\c1ccc(OC/C=C/c2ccccc2)cc1,0.8,5.3,-1.4%,-0.2,7.08µM*,0.0%
Cc1nc(CN(C)C(=O)c2cc(COc3c(F)cccc3F)on2)cs1,-3.7,-14.6,0.8%,0.0,34.8%,-1.5%
CCC(=O)Nc1ccccc1C(=O)OCC(=O)c1ccc2ccccc2c1,-1.7,0.0,-3.9%,2.0,-16.4%,1.0%
CCc1ccc(CN(C)C(=O)c2cc(COc3ccc(OC)cc3Cl)on2)nc1,-3.9,9.2,-0.9%,1.0,8.91µM*,-0.6%
O=C(C[n+]1ccccc1Cl)c1ccc2c(c1)CCCC2,.,.,.,-0.5,58.7%,.
CSc1nc(N)nc(SCC(=O)Nc2cccc(F)c2)c1C#N,-0.5,28.1,-1.9%,2.6,-24.9%,1.41µM*
Brc1csc(/C=N/Nc2nc3ccccc3s2)c1,-2.6,-9.0,1.9%,0.7,-64.6%,-16.0%
COc1ccc(-c2nc3ccccc3o2)cc1NC(=O)C(C)(C)Oc1ccc(Br)cc1,.,14.9,.,0.9,0.9%,.
CCCSc1nc2sc3c(c2c(=O)n1Cc1ccccc1)CC(C)(CC)OC3 (stereo not given),.,34.5,.,0.3,.,.
CC(=O)c1cccc(NC(=O)c2cc(-c3ccc(F)cc3)on2)c1,-3.4,-16.4,-10.6%,0.1,3.2%,-6.2%
Clc1ccc(/C=C/c2ccncc2)cc1Cl,.,.,.,-0.6,-62.3%,.
CCOC(=O)c1ccc(NC(=O)CN(C)S(=O)(=O)c2ccc(OC)cc2)cc1,69.6*,-0.4,9.5%,2.7,4.2%,7.7%
O=[N+]([O-])c1ccccc1OCCCn1cnc2ccccc21,0.6,-1.4,0.0%,-0.6,2µM*,17.8µM*
NS(=O)(=O)c1ccc(CNC(=O)c2ccc3ccccc3n2)cc1,0.4,-10.0,-1.6%,0.1,-18.4%,.
COc1cccc(/C=N/NC(=O)c2cccc(N3CCCC3=O)c2)c1,-0.2,24.4,-0.3%,-0.1,8.91µM*,-17.1%
Cc1cc(NC(=O)CSc2ccc3nnc(-c4ccc(F)cc4)n3n2)no1,-0.1,-4.0,-10.1%,0.1,3.4%,5.2%
O=[N+]([O-])c1cc(C=NN2CCCCCC2)ccc1Cl,-0.8,8.3,0.1%,1.7,2.82µM*,.
Cc1cccc(NC(=O)Cc2noc3ccccc23)c1,-0.6,3.2,-5.6%,-1.0,11.2µM*,17.8%
SMILES,IL2 activator,TRPML1 blocker,TSG101-PTAP inh,TRPML1 agonist,BRCA1 expr act,PKM2 activator
Cc1ccc(C(=O)c2coc3c2C(=O)C(=O)c2ccccc2-3)cc1,-0.3,-6.3,-5.8%,8.5,17.8µM*,-1.3%
CC(=O)N1CCc2c(sc(NC(=O)CSc3ccc(F)cc3)c2-c2nc3ccccc3s2)C1,.,-6.4,.,0.0,.,.
Clc1cccc(CNc2ccn3nc(-c4cccc(Cl)c4)cc3n2)c1,-0.2,.,.,-0.8,72.3%,.
COc1ccc(NC(=O)C=C(C)C)cc1Cl,1.3,3.7,0.0%,0.1,?,-34.4%
CCC/C=N/Nc1nc2ccccc2s1,0.4,29.4,-0.6%,0.2,56.8%,-7.8%
CN(C)c1ccc(N=Nc2cccc(F)c2)cc1,-3.5,-3.4,1.0%,-0.2,1.58µM*,-6.2%
CCC(CO)Nc1ccn2nc(-c3cc(OC)c(OC)c(OC)c3)cc2n1 (stereo not given),-0.3,.,.,-0.2,-24.0%,.
Cc1ccc(/C=N/NC(=O)Nc2ccccc2)o1,-0.4,31.7,0.2%,0.3,12.6µM*,1.7%
CC(C)c1ccc(C(=O)C[N+]2(C)CCOCC2)cc1,.,.,.,-0.3,.,.
Cc1ccc(CNC(=O)c2coc(=O)c3ccccc23)o1,-0.1,19.3,-0.6%,1.2,-2.8%,12.6µM*
c1ccc(CCNc2ncnc3c2cnn3-c2ccccc2)cc1,-1.6,39.3,-1.1%,0.9,4.47µM*,2.3%
Cc1scc(C(=O)N/N=C/c2ccc(Cl)s2)c1C,-0.6,4.4,-0.8%,3.0,7.08µM*,-0.2%
Cc1cccc2cc(CN(Cc3ccccc3)Cc3nnnn3Cc3ccccc3)c(=O)[nH]c12,.,.,.,-0.5,4.0%,.
CCN1C(=O)C(=O)N(CC(=O)c2cc(C)n(C3CC3)c2C)C1=O,0.7,-1.1,-2.7%,-0.2,?,.
COc1ccc2oc(=O)cc(CN3CCN(c4ccccc4OC)CC3)c2c1,.,-7.1,.,-0.4,.,.
CCOC(=O)c1cnc(Nc2nc3ccccc3o2)nc1CSc1nnc(C)s1,-2.2,2.7,-7.8%,5.0,5.01µM*,.
COC(=O)c1cc(Cl)c(NC(=O)C(C)C)cc1OC,-3.5,7.9,-7.9%,-0.2,-9.5%,-4.1%
CC1CCc2cc(F)cc3c2N1C(=O)C(C(=O)Nc1cnccn1)C3=O (stereo not given),.,.,.,-0.5,-24.2%,.
O=C(CCOc1ccccc1)Nc1ccc(Br)cc1,-0.8,12.2,0.6%,1.6,7.94µM*,4.8%
COc1ccc(C(=O)CSc2nc(C)cc(C)c2C(=O)Nc2ccccc2C)cc1,.,5.3,.,4.9,.,.
COc1cc(OC)c(OC)cc1/C=C/c1nc2ccccc2o1,.,.,.,-1.0,10.9%,.
